Shown is part of a subset that was picked to be rich in hits.
EphB4 ephrin blk: EphB4-ephrin-B2 interaction antagonism; P54760; EphB4 LBD / TNYL-RAW-Alexa532 peptide, fluorescence polarization; inhibition, % at 7 µM; actives 0.15% (n = 97,000); AID 720;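 active = inhibition above the screen-wide mean inhibition plus 3 SD, cut at about 15% in these data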;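 also: 0% = DMSO wells and 100% = excess unlabeled TNYL-RAW peptide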
hDAT+cocaine: modulates human dopamine transporter uptake under cocaine. B-score at 10 µM. LLC-PK1 hDAT cells, [14C]-dopamine uptake with cocaine IC80; actives deviate in either direction. actives 1.3% (n = 110,000);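 active = Z score or B-score, a plate-position-corrected score, falls beyond the plate's 99.7% confidence bounds, in either direction; inactive = both scores lie inside the 99.7% bounds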;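 also: scored against the spread of the other compound wells on the same plate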
D1 mod: allosterically modulates the human D1 dopamine receptor. HEK293 D1, CRE-luciferase, dopamine EC30 potentiation; actives deviate in either direction. AID 641. B-score at 10 µM. actives 5.9% (n = 58,000). P21728;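 active = luminescence count or its row- and column-corrected plate score outside the 99.7% band of the plate's sample wells, on either side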
Target sequence (P21728 whole entry, looked up): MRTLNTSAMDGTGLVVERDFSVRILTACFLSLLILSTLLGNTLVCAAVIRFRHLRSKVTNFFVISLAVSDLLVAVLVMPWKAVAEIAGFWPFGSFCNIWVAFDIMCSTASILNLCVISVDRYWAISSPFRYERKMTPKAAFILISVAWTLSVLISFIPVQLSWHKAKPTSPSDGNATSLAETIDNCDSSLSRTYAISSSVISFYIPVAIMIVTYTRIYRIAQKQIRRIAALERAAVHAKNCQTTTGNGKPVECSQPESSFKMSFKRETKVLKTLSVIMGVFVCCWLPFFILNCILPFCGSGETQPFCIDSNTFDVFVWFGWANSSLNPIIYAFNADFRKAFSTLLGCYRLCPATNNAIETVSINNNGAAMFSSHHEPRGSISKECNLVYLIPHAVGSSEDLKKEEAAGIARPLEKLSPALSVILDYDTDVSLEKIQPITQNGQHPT
Numbers without * were called inactive; x = no result given.

SMILES | EphB4 ephrin blk | hDAT+cocaine | D1 mod
C=CCn1c(SCc2cc(=O)n3ccsc3n2)nc2scc(C3CC3)c2c1=O | x | 2.3 | 9.8*
COc1cc(NC(=O)c2ccc(COCC(F)(F)F)cc2)cc(OC)c1OC | 4 | 0.16 | x
CCCCCCN(C(=O)CCCCCN1C(=O)NC(c2ccc(-c3ccccc3)cc2)C(C(=O)OCc2ccccc2)=C1C)C(C(=O)NCCCC)c1ccc(O)cc1 (centres undefined) | x | 0.24 | x
CCn1cc(C(=O)NC(=S)Nc2cccc(O)c2)cn1 | -3 | -0.39 | x
CC(C)C(=O)Nc1nnc(CCN2CCCCC2)s1 | -8 | 0.86 | x
COC(C[C@@H](O)C[C@@H](O)COCc1ccccc1)OC | x | 0.45 | x
O=C(CSc1nc2c(c(=O)n1-c1ccc(F)cc1)SCC2)N1CCCC1 | -6 | 0.27 | -0.78
COc1cc2[nH]c(=O)c(C(=O)NCCCN3CCCCC3)c(O)c2cc1OC | 9 | 0.64 | -4.3*
O=C(c1cc(-c2ccc(Cl)cc2Cl)on1)N1CCOCC1 | 1 | 0.54 | -4.6*
COc1cccc(OC)c1NC(=O)CN1CCC(NC(=O)c2cccc(F)c2)CC1 | -2 | -0.37 | x
Cc1nc2ccccc2n1-c1ccccc1 | 2 | -2 | 0.11
Cc1c(C#N)c2ncn(Cc3ccccc3)c(=O)c2n1-c1ccccc1 | -7 | 0.33 | 13*
CCOC(=O)N1CCN(Cc2nc(N)nc(Nc3ccc(OC)cc3)n2)CC1 | -2 | -0.56 | x
O=C(CSc1nnc(Cc2cccs2)n1-c1ccc(Cl)cc1)NCc1ccc2c(c1)OCO2 | 0 | 1.8 | x
C=CCN1C(=NC(=O)CC)SC2CS(=O)(=O)CC21 (centres undefined) | 2 | -1.2 | x
COc1ccc(N=C2NN=C(c3ccc4c(c3)OCCO4)CS2)cc1 | 10 | 3.1* | x
O=C(CCN1C(=O)COc2ccccc21)NCCCN1CCN(c2ccccc2F)CC1 | -1 | 1.3 | -3.1*
COCC(=O)n1nc(NCc2ccc(OC)cc2)nc1NCc1ccc(OC)cc1 | 2 | 0.53 | 1.5
Cc1ccc(S(=O)(=O)c2c(COC(=O)c3ccccc3Cl)c(-c3ccccc3)nn2C)cc1 | 4 | 1.5 | x
CCOC(=O)C(=CNc1cccc(C)c1C)C(=O)OCC | -8 | 6.1* | x
CC(C)(C)c1ccc(Cn2ccc(-c3ccc4c(c3)OCO4)n2)cc1 | -1 | 0.67 | x
CCOc1ccc(C2C(C(=O)c3cccs3)=C(O)C(=O)N2CCCn2ccnc2)cc1 (centres undefined) | 4 | x | x
CCSc1nc2ccccc2n1CC(N)=O | -5 | -1 | 0.32
c1ccc(CN2CCN(c3nc(-c4ccccc4)nc(-n4ccnc4)n3)CC2)cc1 | -1 | 0.65 | -0.53
Cc1ccccc1NC(=O)CC(O)(C(F)(F)F)C(F)(F)F | 7 | -1.3 | x
SMILES | EphB4 ephrin blk | hDAT+cocaine | D1 mod
Cc1sc2nc(SCC(=O)NCc3ccco3)n(C)c(=O)c2c1C | -6 | -0.68 | -2.6*
CCO[C@@H]1OC(C(=O)NCc2ccccc2)=C[C@H](c2ccc(C(F)(F)F)cc2)[C@H]1CCCO | x | 0.78 | x
CCOC(=O)c1cnc(-n2nc(C)cc2C)nc1NCc1ccc2c(c1)OCO2 | 6 | -7* | 0.59
Cc1onc(-c2ccccc2)c1C(=O)NCc1cccnc1 | x | -0.23 | -0.88
CC1=C(C(=O)OCc2ccccc2)C(c2ccccc2-c2ccccc2)NC(=O)N1CCCCCC(=O)O (centres undefined) | x | 2.8* | x
O=C(O)COc1ccc(/C=N/NC(=O)C2CCCN2S(=O)(=O)c2ccc(Cl)cc2)cc1 (centres undefined) | 4 | -0.44 | x
O=C(CSc1cn(CCNC(=O)c2cccs2)c2ccccc12)NC1CCCC1 | -5 | 1.5 | x
COCCCNc1oc(-c2ccccc2OC)nc1C#N | -3 | -0.38 | -0.06
Cc1ccc(N)cc1CN1CCCC1=O | x | -1.9* | -0.092
CCCCNC(=S)NNC(=O)c1cccnc1 | 6 | -8.2* | x
CCn1c(-c2ccc(N(C)C)cc2)nc2ccccc21 | 1 | -0.074 | -4.9*
Cc1ccc(C)c(S(=O)(=O)NCc2ccc(C(=O)NCc3ccccn3)cc2)c1 | 2 | 1.3 | x
COc1ccc(C(=O)c2ccc(Cl)cc2)cc1 | 1 | 0.47 | x
COC(=O)c1cc(NC(=O)CSc2nncn2C)cc(C(=O)OC)c1 | 5 | -0.073 | x
NC(=O)CC1NC(=O)c2cc([N+](=O)[O-])cc(I)c2OCCC(C(N)=O)NC(=O)[C@@H]2CCCN2C1=O (some centres undefined) | x | 0.00071 | x
CCO[C@@H]1OC(C(N)=O)=C[C@H](C2CC2)[C@H]1CCCO | x | -1.2 | x
Cc1cc(C)c(S(=O)(=O)NCc2cn3c(C)csc3n2)cc1C | 19* | 0.89 | 0.0026
N#Cc1nc(-c2ccccc2F)oc1NCCc1ccccc1 | 12 | -1 | x
COc1ccc2c(=O)c(-c3ccc(OC)c(OC)c3)coc2c1 | x | 2.2 | x
CCCCCn1c(NC2CCCCC2)nc2c1c(=O)[nH]c(=O)n2C | x | 2.9* | 5.7*
Cc1ccc(CSC2=NCCN2C(=O)c2ccco2)cc1 | 3 | 0.038 | 0.74
CN(C)CCCN1c2ccccc2Sc2ccc(Cl)cc21 | -2 | 1.4 | x
O=C(CSc1nc2ccc([N+](=O)[O-])cc2[nH]1)NCCc1ccccc1 | 4 | -1.9 | x
COc1cccc(N2CCN(Cc3nc4ccccc4c(=O)[nH]3)CC2)c1 | 13 | 2.2* | -0.016
CC(=O)c1ccc(-c2nc3ccccc3n2C)o1 | 0 | -0.41 | 0.059
SMILES | EphB4 ephrin blk | hDAT+cocaine | D1 mod
CCOC(=O)Cc1csc(SCc2nc3sc4c(c3c(=O)[nH]2)CCC4)n1 | 1 | 0.024 | x
O=C(Nc1cccnc1)c1ccc(Oc2ccccc2)cc1 | -3 | 0.37 | -6.4*
O=C(COc1ccc(-n2cnnn2)cc1)NC1CCCCC1 | x | 1.6 | -0.33
CCc1nc(NCCCCCO)c2nnn(Cc3ccccc3F)c2n1 | 0 | 0.53 | x
Clc1ccc(Cn2nnc(-c3ccc(CN4CCOCC4)cc3)n2)cc1 | -2 | 1.2 | 0.6
Cc1cc(C)c2cc(CN(CCN3CCCC3)C(=O)Nc3ccc(F)cc3)c(=O)[nH]c2c1 | -15 | 0.56 | -3.1*
CCCCCC(=O)NC(NC(=S)NC1CCS(=O)(=O)C1)C(Cl)(Cl)Cl (centres undefined) | -2 | -3* | x
COc1ccc(NC(=O)c2oc3ccc(S(=O)(=O)N4CCC5(CC4)OCCO5)cc3c2C)cc1 | x | 1 | -3.3*
C=CCOC(=O)C1=C[C@H](c2ccc3c(c2)OCO3)C[C@H](OCCCCO)O1 | x | 2 | x
CCOC(=O)CNC(=O)CSc1ncnc2c1cnn2-c1ccc(C)cc1 | 3 | -0.46 | -3.3
CCOC(=O)c1ccc(NC(=O)c2nc[nH]c2C(=O)N(CC)CC)cc1 | x | 1.6 | x
Cc1c(O)c(=O)ccn1C | x | -0.72 | x
CCOC(=O)N1CCC(N2Cc3cccc(C(=O)Nc4ccc(CC)cc4)c3C2=O)CC1 | 2 | 4* | x
Cc1ccc(-c2cc(-c3ccccc3Cl)c(C#N)c(N)n2)o1 | -6 | 0.1 | -0.18

Compound activity as filed in PubChem.
